Measurements from PubChem BioAssay AID1159580 (chemical genetic matrix, 2015).
Several values for one entry are separate records, joined by “and”; a condition that tells them apart may be missing. Equal values may be shown once. The whole screen tested about 5,500 compounds, of which about 2,000 (36%) were called active. Roughly 18% stayed inconclusive and do not appear here. Cut-off read from the data, not from the text of the source: active = normalized growth mostly below about 0.91 (no sharp cut-off); inconclusive = no clear call, values can overlap the other calls; inactive = mostly above about 0.92. This is one part of the list.

Test: chemical genetic growth profiling, strain panel (AID 1159580);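 note: tested at 20 µM; growth read once vehicle control cultures reached saturation at 30 °C; 1 = growth at the plate median or of vehicle wells; lower values mean less growth of the strain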
Details: growth OD

Measured: normalized growth

O=C1N=C(O)CN1/N=C\c1ccc(-c2ccc([N+](=O)[O-])cc2)o1
inactive: S. cerevisiae deletion strains, locus YJR075W, strain HOC1, hits give low values 1.03 and 0.99 | S. cerevisiae deletion strains, locus YKL009W, strain mrt4, hits give low values 1.04 | S. cerevisiae deletion strains, locus YKL068W, hits give low values 1.03 | S. cerevisiae deletion strains, locus YKL085W, strain MDH1 (second series), hits give low values 1.02 | S. cerevisiae deletion strains, locus YKL085W, strain MDH1, hits give low values 1.02 | S. cerevisiae deletion strains, locus YKL160W, strain elf1, hits give low values 0.994 | S. cerevisiae deletion strains, locus YKL190W, strain CNB1, hits give low values 1.02 | S. cerevisiae deletion strains, locus YKR001C, strain vps1, hits give low values 1.03 | S. cerevisiae deletion strains, locus YKR026C, strain gcn3, hits give low values 0.99 | S. cerevisiae deletion strains, locus YKR091W, strain srl3, hits give low values 0.98 | S. cerevisiae deletion strains, locus YLL001W, strain dnm1, hits give low values 1 | S. cerevisiae deletion strains, locus YLL026W, hits give low values 0.997 | S. cerevisiae deletion strains, locus YLL041C, strain sdh2, hits give low values 0.97 | S. cerevisiae deletion strains, locus YLR027C, strain aat2, hits give low values 0.988 | S. cerevisiae deletion strains, locus YLR039C, strain RIC1, hits give low values 1.05 | S. cerevisiae deletion strains, locus YLR058C, strain SHM2, hits give low values 1.02 | S. cerevisiae deletion strains, locus YLR102C, strain apc9, hits give low values 1.03 | S. cerevisiae deletion strains, locus YLR113W, strain HOG1, hits give low values 1.02 | S. cerevisiae deletion strains, locus YLR221C, strain rsa3, hits give low values 0.994 | S. cerevisiae deletion strains, locus YLR258W, strain gsy2, hits give low values 0.994 | S. cerevisiae deletion strains, locus YLR262C, strain YPT6 (second series), hits give low values 0.933 | S. cerevisiae deletion strains, locus YLR262C, strain YPT6, hits give low values 1.05 | S. cerevisiae deletion strains, locus YLR268W, strain sec22, hits give low values 1.01 | S. cerevisiae deletion strains, locus YLR320W, strain mms22, hits give low values 0.966 | S. cerevisiae deletion strains, locus YLR330W, strain CHS5, hits give low values 1.02 | S. cerevisiae deletion strains, locus YLR342W, strain FKS1 (second series), hits give low values 1 | S. cerevisiae deletion strains, locus YLR342W, strain FKS1, hits give low values 0.986 | S. cerevisiae deletion strains, locus YLR357W, strain rsc2, hits give low values 0.931 | S. cerevisiae deletion strains, locus YLR370C, strain arc18, hits give low values 0.985 | S. cerevisiae deletion strains, locus YLR371W, strain rom2, hits give low values 1.02 | S. cerevisiae deletion strains, locus YLR384C, strain iki3, hits give low values 0.974 | S. cerevisiae deletion strains, locus YLR418C, strain cdc73, hits give low values 1.02 | S. cerevisiae deletion strains, locus YML016C, strain PPZ1, hits give low values 1.02 | S. cerevisiae deletion strains, locus YML032C, strain rad52, hits give low values 1.03 | S. cerevisiae deletion strains, locus YML120C, strain ndi1, hits give low values 0.988 | S. cerevisiae deletion strains, locus YML124C, strain tub3, hits give low values 1.03 | S. cerevisiae deletion strains, locus YMR058W, strain fet3, hits give low values 0.972 | S. cerevisiae deletion strains, locus YMR078C, strain ctf18, hits give low values 1.04 | S. cerevisiae deletion strains, locus YMR125W, strain sto1, hits give low values 0.974 | S. cerevisiae deletion strains, locus YMR129W, hits give low values 0.98 | S. cerevisiae deletion strains, locus YMR205C, strain PFK2, hits give low values 0.996 | S. cerevisiae deletion strains, locus YMR223W, strain ubp8, hits give low values 1.02 | S. cerevisiae deletion strains, locus YMR231W, strain pep5, hits give low values 0.993 | S. cerevisiae deletion strains, locus YMR263W, strain SAP30, hits give low values 1.02 and 0.999 | S. cerevisiae deletion strains, locus YMR307W, strain GAS1, hits give low values 1.05 | S. cerevisiae deletion strains, locus YNL067W, strain RPL9B, hits give low values 1.02 | S. cerevisiae deletion strains, locus YNL071W, strain lat1, hits give low values 0.978 | S. cerevisiae deletion strains, locus YNL128W, strain TEP1, hits give low values 1.04 and 1.01 | S. cerevisiae deletion strains, locus YNL153C, strain GIM3, hits give low values 1.01 and 1.03 | S. cerevisiae deletion strains, locus YNL175C, strain NOP13, hits give low values 1.01 | S. cerevisiae deletion strains, locus YNL183C, strain NPR1, hits give low values 0.96 | S. cerevisiae deletion strains, locus YNL197C, strain WHI3, hits give low values 1.03 | S. cerevisiae deletion strains, locus YNL209W, strain ssb2, hits give low values 0.979 | S. cerevisiae deletion strains, locus YNL224C, strain SQS1, hits give low values 0.998 | S. cerevisiae deletion strains, locus YNL233W, strain BNI4, hits give low values 1.01 | S. cerevisiae deletion strains, locus YNL248C, strain rpa49, hits give low values 0.974 | S. cerevisiae deletion strains, locus YNL250W, strain rad50, hits give low values 1.06 | S. cerevisiae deletion strains, locus YNL271C, strain bni1, hits give low values 1.02 | S. cerevisiae deletion strains, locus YNL298W, strain CLA4, hits give low values 1.05 | S. cerevisiae deletion strains, locus YNL307C, strain MCK1, hits give low values 1.02 | S. cerevisiae deletion strains, locus YNL322C, strain KRE1 (second series), hits give low values 0.976 | S. cerevisiae deletion strains, locus YNL322C, strain KRE1, hits give low values 1.03 and 0.967 | S. cerevisiae deletion strains, locus YNR049C, strain mso1, hits give low values 0.988 | S. cerevisiae deletion strains, locus YNR052C, strain pop2, hits give low values 1.03 | S. cerevisiae deletion strains, locus YOL006C, strain TOP1, hits give low values 1.02 | S. cerevisiae deletion strains, locus YOL012C, strain htz1 0.991 | S. cerevisiae deletion strains, locus YOL147C, strain pex11, hits give low values 1.03 | S. cerevisiae deletion strains, locus YOR001W, strain rrp6, hits give low values 1.02 | S. cerevisiae deletion strains, locus YOR061W, strain CKA2, hits give low values 1.02 | S. cerevisiae deletion strains, locus YOR069W, strain VPS5, hits give low values 1.01 | S. cerevisiae deletion strains, locus YOR070C, strain gyp1, hits give low values 0.996 | S. cerevisiae deletion strains, locus YOR080W, strain dia2, hits give low values 0.989 | S. cerevisiae deletion strains, locus YOR083W, strain WHI5 (second series), hits give low values 1.03 | S. cerevisiae deletion strains, locus YOR083W, strain WHI5, hits give low values 0.977 | S. cerevisiae deletion strains, locus YOR106W, strain vam3, hits give low values 0.972 | S. cerevisiae deletion strains, locus YOR136W, strain idh2, hits give low values 1.03 | S. cerevisiae deletion strains, locus YOR144C, strain elg1, hits give low values 1.03 | S. cerevisiae deletion strains, locus YOR184W, strain ser1, hits give low values 1.04 | S. cerevisiae deletion strains, locus YOR231W, strain MKK1, hits give low values 1.03 | S. cerevisiae deletion strains, locus YOR265W, strain rbl2, hits give low values 0.986 | S. cerevisiae deletion strains, locus YOR270C, strain vph1, hits give low values 0.911 | S. cerevisiae deletion strains, locus YOR290C, strain snf2, hits give low values 0.961 | S. cerevisiae deletion strains, locus YOR316C, strain cot1, hits give low values 1.02 | S. cerevisiae deletion strains, locus YPL051W, strain arl3, hits give low values 0.999 | S. cerevisiae deletion strains, locus YPL055C, strain LGE1, hits give low values 1.02 | S. cerevisiae deletion strains, locus YPL078C, strain atp4, hits give low values 0.973 | S. cerevisiae deletion strains, locus YPL106C, strain sse1, hits give low values 0.981 | S. cerevisiae deletion strains, locus YPL240C, strain hsp82, hits give low values 0.993 | S. cerevisiae deletion strains, locus YPL241C, strain CIN2, hits give low values 1.02 and 1 | S. cerevisiae deletion strains, locus YPL256C, strain CLN2, hits give low values 1 | S. cerevisiae deletion strains, locus YPR119W, strain clb2, hits give low values 1.02 | S. cerevisiae deletion strains, locus YPR141C, strain kar3, hits give low values 1.04 | S. cerevisiae deletion strains, locus YPR163C, strain tif3, hits give low values 1.03 | S. cerevisiae deletion strains, locus YPR167C, strain met16, hits give low values 1.04 | S. cerevisiae deletion strains, strain wtn01, hits give low values 1.03 | S. cerevisiae strains, strain wild type, hits give low values 1.02
